Data: ChEMBL document CHEMBL1157539, “Thousands of chemical starting points for antimalarial lead identification” (Nature, 2010)

Assays:
Format in all cases: functional
[1] = test system: Plasmodium falciparum; assay: GSK_TCMDC: Inhibition of Plasmodium falciparum 3D7 in whole red blood cells, using parasite LDH activity as an index of growth. Test compounds present at 2uM
[2] = test system: Plasmodium falciparum; assay: GSK_TCMDC: Inhibition of Plasmodium falciparum Dd2 in whole red blood cells, using parasite LDH activity as an index of growth. Test compounds present at 2uM
[3] = test system: HepG2; assay: GSK_TCMDC: Percent inhibition of human HepG2 cell line. Test compounds present at 10uM.

Row | Structure (SMILES) | Inhibition [1] | Inhibition [2] | Inhibition [3]
1 | CC(C)c1ccc(CN2CCC(CNC(=O)c3cc(-c4ccccc4F)cs3)C2)cc1.O=C(O)C(F)(F)F (stereo not given) | 100% | 29% | 32%
2 | C=CCc1ccc(C2CCN(CCCCNC(=O)c3ccc(NC(=O)c4ccc(Cl)cc4)cc3)CC2)cc1 | 100% | 97% | 27%
3 | O=C(N1CCN(c2cccc(C(F)(F)F)c2)CC1)C(Cl)(Cl)Cl | 89% | 35% | 0%
4 | CCCC(C)NC(=O)[C@H](CC1CCCCC1)NC(=O)c1ccc(O)c(-c2cccc(C(F)(F)F)c2)c1 (stereo not given in full) | 100% | 98% | 0%
5 | O=C(Nc1cccc(-c2ccc(-c3nc4cc(C(F)(F)F)ccc4[nH]3)cc2)c1)Nc1ccc(F)c(F)c1F | 100% | 99% | 45%
6 | CCn1c(-c2cc(C)on2)nc2cnc(Oc3ccc(C(=O)N4CC(=O)N(C)C4C(C)(C)C)cc3)cc21 (stereo not given) | 81% | 57% | 44%
7 | O=C(Nc1cccc(-c2nc3ccccc3s2)c1)c1ccccc1[N+](=O)[O-] | 85% | 9% | 0%
8 | Cc1cc2[nH]c(-c3ccc(C(=O)NCCCN4CCN(c5cccc(Cl)c5)CC4)cc3)nc2cc1Cl | 98% | 73% | 1%
9 | CC(C)(C)Nc1nc(Nc2cccc([N+](=O)[O-])c2)nc(-n2ccnc2)n1 | 98% | 41% | 10%
10 | CCCC(CNCc1cccc(C)c1)CNc1cc(=O)c2ccccc2[nH]1 (stereo not given) | 99% | 89% | 0%
11 | CCOc1ccc2c(=NN=Cc3cccc(F)c3)cc(C)[nH]c2c1 | 100% | 100% | 0%
12 | N#Cc1cccc(C(=O)Nc2cccc(-c3ccc(CN4CCCC4)cc3)c2)c1.O=C(O)C(F)(F)F | 98% | 42% | 11%
13 | NCC1CCCN1Cc1ccc(-c2ccc(-c3nc4cc(F)ccc4[nH]3)cc2)cc1.O=C(O)C(F)(F)F (stereo not given) | 100% | 100% | 31%
14 | CN(C)CCNCc1ccc(-c2ccc3c(Nc4ccc(Cl)cc4F)ccnc3c2)o1 | 99% | 100% | 14%
15 | CCOc1cc(C(=O)N[C@@H](Cc2ccccc2)[C@H](O)CNCc2cc(OC)cc(OC)c2)cc(N2CCCS2(=O)=O)c1.Cl | 94% | 66% | 0%
16 | CCOc1ccc(-c2nonc2NC(=O)c2ccccc2)cc1OCC | 99% | 100% | 6%
17 | C=CC[C@@H](C(=O)OCC)[C@@H]1[C@@H](N(CC=C)C(=O)OC(C)(C)C)CCN1C(=O)OCc1ccccc1 | 92% | 68% | 2%
18 | O=C(/C=C/c1ccc(C(F)(F)F)cc1)NCCCCCN1CCN(C(=O)Nc2ccc(F)c(Cl)c2)CC1 | 89% | 0% | 35%
19 | CCCCC(N)COc1cccc2c(-c3ccncc3)c(-c3cccc(NC(=O)Nc4ccccc4)c3)nn12 (stereo not given) | 100% | 82% | 13%
20 | CCN(CC)CCNc1ccc(Nc2ccnc3cc4ccccc4cc23)cc1 | 100% | 99% | 36%

Row | Structure (SMILES) | Inhibition [1] | Inhibition [2] | Inhibition [3]
21 | Cc1cc(=NN=Cc2ccccn2)c2cc(C(F)(F)F)ccc2[nH]1 | 100% | 100% | 0%
22 | O=C1NC(=O)C(c2cccc(NC(=O)c3ccncc3)c2)=C1c1ccccc1 | 100% | 0% | 5%
23 | O=C(CN1CCCC1)Nc1cccc(C(=O)Nc2cccc(C(F)(F)F)c2)c1 | 95% | 83% | 9%
24 | O=C(O)C(F)(F)F.O=S(=O)(NCCN1CCCC1)c1ccc(-c2cccc(CNC3Cc4ccccc4C3)c2)cc1F | 98% | 62% | 41%
25 | Br.Cc1cccc(OCCCCON2C(=N)N=C(N)NC2(C)C)c1C | 97% | 95% | 65%
26 | O=C(O)C(F)(F)F.O=C1OC(c2ccccc2)(c2ccccn2)CN1C1CCN(Cc2cccn2-c2ccc(Cl)cc2)CC1 (stereo not given) | 99% | 98% | 21%
27 | O=c1c2c([nH]c3cc(Cl)ccc13)CCCC2 | 96% | 73% | 33%
28 | CN(C)CCCOc1ccc(CNCC(C)(C)c2nc(-c3ccc(Cl)c(O)c3)c(-c3ccncc3)[nH]2)cc1.Cl | 100% | 58% | 64%
29 | CCCCCCN1CCC(NCc2cccc(C(F)(F)F)c2)CC1.O=C(O)C(F)(F)F | 100% | 82% | 18%
30 | Cc1cc(N)c2cc(NC(=O)c3cccc(C(=O)Nc4ccc5nc(C)cc(N)c5c4)c3)ccc2n1.Cl | 94% | 92% | 9%
31 | CCCc1ccc(S(=O)(=O)NC2CCN(c3ccnc(Nc4ccc(F)cc4)n3)C2)cc1 (stereo not given) | 95% | 56% | 40%
32 | CCCN(Cc1nnc(-c2cccs2)o1)C(=O)C1COc2ccccc2O1 (stereo not given) | 87% | 49% | 1%
33 | CC(Sc1nc2sccc2c(=O)n1C)C(=O)Nc1ccc2c(c1)OCO2 (stereo not given) | 100% | 100% | 5%
34 | Cc1ccc(C2CCN(CCCCNC(=O)c3ccc(-c4ccc(C(F)(F)F)cc4)cc3)CC2)c(O)c1 | 100% | 49% | 92%
35 | Cc1cccc(CCCNC(=O)CN(c2cccc(C(F)(F)F)c2)S(=O)(=O)c2ccc(C(F)(F)F)cc2)c1 | 96% | 94% | 9%
36 | CC(C)(C)Oc1ccc(NC(=O)c2ccccc2O)cc1 | 86% | 67% | 4%
37 | COc1ccc2ccc(OC)c(CNCCCCCCNCc3c(OC)ccc4ccc(OC)cc34)c2c1.CS(=O)(=O)O | 100% | 32% | 100%
38 | COc1ccc(CNCc2ccccc2)cc1-c1ccc(S(=O)(=O)NCCN2CCCC2)c(C)c1.O=C(O)C(F)(F)F | 99% | 50% | 33%
39 | Cc1cc(C2CCN(CCCCNC(=O)c3ccc(NC(=O)c4ccc(Cl)cc4)cc3)CC2)c(C)cc1OCc1nccn1C.Cl | 100% | 98% | 18%
40 | O=C(Nc1cccc(-c2cccc(-c3nc4cc(F)ccc4[nH]3)c2)c1)Nc1ccc2c(c1)OCO2 | 100% | 49% | 30%

Row | Structure (SMILES) | Inhibition [1] | Inhibition [2] | Inhibition [3]
41 | Cc1ccc(O)cc1Nc1ccnc2cc(-c3nccs3)ccc12.Cl | 100% | 83% | 63%
42 | CCOC(=O)c1c(CCc2ccc(C(F)(F)F)cc2)nc2c(c1-c1ccc(C(=O)N[C@@H](C)c3ccncc3)cc1)C(=O)N1CCC[C@@H]21 | 85% | 68% | 0%
43 | O=C(Nc1cccc(-c2cccc(-c3nc4cc(C(F)(F)F)ccc4[nH]3)c2)c1)c1ccoc1 | 99% | 61% | 32%
44 | Cl.N#CC1(CCCNCCc2ccc(O)cc2)CCCc2c(O)cccc21 (stereo not given) | 95% | 3% | 0%
45 | CC(C)(C)c1ccc(CN2CCC(NC(=O)c3ccc(-c4ccccc4F)s3)CC2)cc1.O=C(O)C(F)(F)F | 85% | 37% | 36%
46 | Cl.O=c1nc(NCCCNCc2cc3c(Cl)cc(Cl)cc3[nH]2)[nH]c2ccccc12 | 91% | 4% | 10%
47 | CC(C)(C)OC(=O)n1cc(C2CCN(CCCC34CCCc5cccc(c53)NC4=O)CC2)c2ccncc21 (stereo not given) | 92% | 0% | 20%
48 | COc1cccc2sc(Nc3nc(-c4ccccn4)cs3)nc12 | 94% | 76% | 41%
49 | Clc1ccc(-c2cc(-c3csc(Nc4ccncc4)n3)on2)cc1 | 100% | 99% | 1%
50 | COc1ccc(CCCN2C(=O)C(c3ccccc3)(c3ccccc3)N=C2N)cc1.O=C(O)C(F)(F)F | 94% | 76% | 21%
51 | Cl.Nc1ccnc2ccc(NC(=O)CCCCCc3ccccc3)cc12 | 96% | 30% | 47%
52 | CN1CCCC1CCNCc1cccc(-c2cnc(N(C)C3CCCCC3)nc2)c1 (stereo not given) | 99% | 95% | 98%
53 | Fc1ccc2[nH]c(-c3ccc(-c4cccc(CN5CCN(CCN6CCOCC6)CC5)c4)cc3)nc2c1.O=C(O)C(F)(F)F | 100% | 100% | 35%
54 | Cc1c(C)n(C2CCCCC2)c2ncnc(OC3CCN(CC(=O)N4CCCC4)CC3)c12 | 95% | 59% | 31%
55 | CN1CCC(C(=O)Nc2cccc(-c3ccc(-c4nc5cc(C(F)(F)F)ccc5[nH]4)cc3)c2)CC1 | 100% | 99% | 38%
56 | Cc1ccc2c(=O)cc(CCc3cccc(F)c3F)n(CC(=O)N(Cc3ccc(-c4ccc(C(F)(F)F)cc4)cc3)C3CCN(C(C)C)CC3)c2n1.O=C(O)C(O)C(O)C(=O)O | 100% | 49% | 58%
57 | CC(C)(C)NS(=O)(=O)c1cc(C(=O)N2CCC(CCN3CCC(O)(c4cccc(C(F)(F)F)c4)CC3)(c3cccc(F)c3)CC2)c(Cl)cc1F | 88% | 55% | 15%
58 | C=CCOC(=O)O[C@@H]1[C@@H](OC(=O)OCC=C)[C@@H](OC)O[C@H](COC(c2ccccc2)(c2ccccc2)c2ccccc2)[C@H]1OC(=O)OCC=C | 95% | 96% | 5%
59 | Cc1[nH]c(C)c(-c2ccc(-c3ccccc3Cl)nc2)c(=O)c1Br | 97% | 96% | 0%
60 | Cc1ccccc1C1CCN(C2CCC(NC(=O)/C=C/c3cccc(Cl)c3)CC2)CC1 (stereo not given) | 98% | 34% | 70%
